AC50 and outcome data for 23 molecules are collected here from PubChem BioAssay (EPA / NIEHS).

Structures are written as SMILES. Several values for one entry are separate records, joined by “and”; a condition that tells them apart may be missing. Identical values can stand only once. More than one record can exist for a structure, and the calls need not agree. Activity calls are given as the source filed them. The calls were made as follows: active = hit-call score of the fitted dose curve at least 0.9, where 1 is the maximum; inactive = score below 0.9.

The assay in a line: CCTE_Padilla_ZF_144hpf_TERATOSCORE: (Legacy) CCTE's 144 Hour Post-fertilization zebrafish Assay Teratoscore, Padilla Lab (AID 2283679).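 As to AC50: zebrafish embryos with chorions exposed by immersion from 6-8 hpf to 5 dpf with daily renewal; teratogenicity score from eye scoring of death hatching and malformations at 144 hpf; higher score means more developmental defects relative to DMSO baseline.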 In outline:
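Larvae scored by eye at 144 hpf for death, hatching and malformations after a day in clean Hanks'. Before that, daily-renewed exposure at 80 uM (0.4% DMSO, 26C) from roughly 6-8 hpf through 5 dpf, 4 embryos per chemical.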
Regarding `Oc1c(Cl)c(Cl)c(Cl)c(Cl)c1Cl`, the AC50 is 0.806 µM (active).

As for `CCCN(CCC)N=O`, the molecule was called inactive.

With `Cc1cc2c3c(c1)C(c1ccccc1)=N[C@@H](NC(=O)c1ccncc1)C(=O)N3CC2`, the AC50 was 54.4 µM (active).

For the molecule `CCC(C)c1cc([N+](=O)[O-])cc([N+](=O)[O-])c1O` (centres undefined), the concentration at half-maximal activity (AC50) is 0.167 µM (active).

In the case of `CN(C)CCO`, the molecule was called inactive.

For the molecule `CCCCCCCCOC(=O)c1ccccc1C(=O)OCCCCCCCC`, the outcome was inactive.

Consider `O=NN(c1ccccc1)c1ccccc1`, for which the AC50 was 53.4 µM (active).

On to `CCC(C)(c1ccc(O)cc1)c1ccc(O)cc1`, for which the half-maximal activity concentration (AC50) is 15.5 µM (active) and 1.34 µM (active).

For `CCC(=O)O[C@H]1CC[C@H]2[C@@H]3CCC4=CC(=O)CC[C@]4(C)[C@H]3CC[C@]12C`, the AC50 is 79.4 µM (active).

In the case of `CCCCCCCCCC[N+](C)(C)CCCCCCCCCC`, the concentration at half-maximal activity (AC50) is 4.53 µM (active).

On to `c1ccc(-c2ccccc2)cc1`, for which the concentration at half-maximal activity (AC50) is 4.5 µM (active) and the outcome was inactive.

On to `Cc1cc(O)ccc1Cl`, for which the AC50 is 112 µM (active).

As to `CO/C=C(/C(=O)OC)c1ccccc1COc1cccc(C(F)(F)F)n1`, the AC50 was 0.168 µM (active).

Regarding `c1cc2ccc3cccc4ccc(c1)c2c34`, the AC50 was 13.5 µM (active).

Take `CCCCCCCCCc1ccc(O)cc1`: the concentration at half-maximal activity (AC50) was 61.4 µM (active).

Regarding `O=C(O)C(F)(F)C(F)(F)C(F)(F)C(F)(F)C(F)(F)C(F)(F)C(F)(F)C(F)(F)F`, the AC50 is 53.7 µM (active).

As to `NS(=O)(=O)C(F)(F)C(F)(F)C(F)(F)C(F)(F)C(F)(F)C(F)(F)C(F)(F)C(F)(F)F`, the AC50 is 0.45 µM (active).

For `COc1ccc(O)c(C(C)(C)C)c1`, the concentration at half-maximal activity (AC50) is 57.8 µM (active).

In the case of `CC1=C2C[C@H]3[C@@H](CC=C4C[C@@H](O)CC[C@@]43C)[C@@H]2CC[C@]12O[C@@H]1C[C@H](C)CN[C@H]1[C@H]2C`, the AC50 was 0.115 µM (active).

For the molecule `C1CC2OC2CC1C1CO1` (centres undefined), the AC50 was 77.8 µM (active).

`ClC1=C(Cl)[C@]2(Cl)[C@@H]3[C@H]4C[C@H]([C@@H]5O[C@H]45)[C@@H]3[C@@]1(Cl)C2(Cl)Cl`: the AC50 is 0.00973 µM (active).

Regarding `CC#Cc1cc(C)nc(Nc2ccccc2)n1`, the AC50 was 33.4 µM (active).

As for `COS(=O)(=O)OC`, the result was inactive.
